NR3A LBD binder = NR3A (human) ligand-binding domain modulation; Tm shift relative to glycine control, % at 25 µM; AID 1259313; NR3A LBD differential scanning fluorimetry, Tm shift; 0% = protein alone, 100% = glycine-bound protein; actives 2.5% (n = 340,000);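 active = melting temperature shift of at least 10% of the positive control shift, at one fixed dose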
MPTP block = inhibitors of mitochondrial permeability transition pore | actives 1.4% (n = 360,000) | AID 602449 | inhibition, % at 10 µM | isolated mouse mitochondria, Ca2+ swelling absorbance, 30 min;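 active = inhibition of 50% or more, scaled per plate between neutral and stimulator controls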
pCIP destab = lowers stability of the mouse p/CIP coactivator protein; Q05BA5; decrease of EGFP signal, % at 10 µM; actives 0.01% (n = 290,000); AID 1984; F442A p/CIP-EGFP cells, EGFP fluorescence, 16 h;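 active = EGFP signal decrease of at least 30% at 10 µM or well 3 SD below plate mean, unless failing retest; inactive = the rest, including hits failing retest or dose response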
Target sequence (Q05BA5 1-1403): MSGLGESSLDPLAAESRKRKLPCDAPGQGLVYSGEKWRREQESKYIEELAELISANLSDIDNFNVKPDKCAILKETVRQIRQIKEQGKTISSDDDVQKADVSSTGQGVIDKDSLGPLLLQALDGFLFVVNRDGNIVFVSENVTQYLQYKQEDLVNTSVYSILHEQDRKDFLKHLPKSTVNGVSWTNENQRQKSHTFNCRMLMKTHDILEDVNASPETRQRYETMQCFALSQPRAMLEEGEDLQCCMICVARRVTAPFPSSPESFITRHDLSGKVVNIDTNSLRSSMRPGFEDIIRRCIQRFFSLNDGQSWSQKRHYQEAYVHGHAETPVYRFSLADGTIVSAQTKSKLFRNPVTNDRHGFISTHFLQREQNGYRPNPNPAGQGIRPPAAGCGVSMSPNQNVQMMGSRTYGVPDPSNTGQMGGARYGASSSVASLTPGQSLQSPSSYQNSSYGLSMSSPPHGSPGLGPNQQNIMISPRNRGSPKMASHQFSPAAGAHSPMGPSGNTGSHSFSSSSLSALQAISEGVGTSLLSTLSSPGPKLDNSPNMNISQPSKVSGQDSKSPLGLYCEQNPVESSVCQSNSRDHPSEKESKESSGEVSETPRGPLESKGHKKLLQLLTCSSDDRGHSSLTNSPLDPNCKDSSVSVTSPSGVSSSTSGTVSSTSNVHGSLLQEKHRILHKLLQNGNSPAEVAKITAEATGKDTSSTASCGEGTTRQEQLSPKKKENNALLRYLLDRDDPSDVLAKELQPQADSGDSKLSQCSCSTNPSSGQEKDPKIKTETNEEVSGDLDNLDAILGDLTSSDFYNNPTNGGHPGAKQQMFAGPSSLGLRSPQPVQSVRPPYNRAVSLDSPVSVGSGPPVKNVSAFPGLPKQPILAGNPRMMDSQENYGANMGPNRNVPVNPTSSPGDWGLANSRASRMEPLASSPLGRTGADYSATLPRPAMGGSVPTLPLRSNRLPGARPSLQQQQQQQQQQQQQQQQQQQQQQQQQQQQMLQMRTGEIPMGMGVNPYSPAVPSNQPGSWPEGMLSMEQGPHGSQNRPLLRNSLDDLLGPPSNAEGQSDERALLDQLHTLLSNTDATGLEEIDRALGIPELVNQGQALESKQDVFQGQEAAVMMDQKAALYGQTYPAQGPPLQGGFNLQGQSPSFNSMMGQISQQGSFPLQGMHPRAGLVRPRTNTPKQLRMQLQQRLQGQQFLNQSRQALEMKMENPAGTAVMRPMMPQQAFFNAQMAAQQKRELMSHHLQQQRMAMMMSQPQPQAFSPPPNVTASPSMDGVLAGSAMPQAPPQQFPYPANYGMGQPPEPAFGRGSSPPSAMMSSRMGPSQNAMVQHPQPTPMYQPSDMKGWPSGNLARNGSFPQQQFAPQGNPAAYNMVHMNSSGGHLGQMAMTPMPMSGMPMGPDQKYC
FAS TE block = inhibitors of human fatty acid synthase thioesterase domain; P49327; actives 0.67% (n = 360,000); AID 602261; recombinant FAS-TE, OMFH fluorogenic substrate, fluorescence endpoint; inhibition, % at 15 µM;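 active = compounds whose normalised, plate-corrected inhibition of enzyme fluorescence in the single-dose primary screen is 50% or more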
MIN6 prolif = MIN6 beta-cell proliferation induction; MIN6 cells proliferation, ATPlite luminescence, 48 h; cells starved in 0.2% serum; 100% = growth in 10% serum; proliferation, % at 10 µM; actives 0.29% (n = 330,000); AID 2380;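 active = compounds whose signal lies at least 3.5 SD above the mean of all wells on their plate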
FAS-TE conf = confirmation of human fatty acid synthase thioesterase inhibitors; shares compounds with FAS TE block; AID 624325; recombinant FAS-TE, OMFH fluorogenic substrate, fluorescence; actives 45% (n = 2,300); inhibition, % at 15 µM;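 active = compounds inhibiting the enzyme by at least 50% at 15 µM in any one of the replicates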
Each line names hits and unclear results; the compound was inactive in the other large screens (follow-up assays come after a bar, where shown). An excerpt weighted towards active compounds, which were near 4.1% of everything screened.

Oc1ccc(Nc2ccnc3cc(Cl)ccc23)cc1	none
CC(C)Cn1c2c(c(O)c(C(=O)Nn3c(Cc4ccccc4)nc4ccccc4c3=O)c1=O)CCCC2	FAS TE block 54 | FAS-TE conf inactive
O=C(NCC1CCCO1)c1onc(CSc2cccc(Cl)c2)c1C(=O)O (stereo not given)	none
COc1ccc(N2C(=O)C3C4c5ccccc5C(C=Nc5ccc(C)cc5C)(c5ccccc54)C3C2=O)cc1 (stereo not given)	FAS TE block 56 (no result: pCIP destab) | FAS-TE conf inactive
CC(=O)OCCNc1cc(Sc2nc3ccccc3[nH]2)c2nonc2c1[N+](=O)[O-]	FAS TE block 76 (no result: MIN6 prolif) | FAS-TE conf 72
O=S(=O)(Nc1cccc(-c2ccc(N3CCCCCC3)nn2)c1)c1ccc(F)cc1	FAS TE block 62 | FAS-TE conf inactive
COc1ccc(OC)c(NC(=O)C(Sc2ccccc2)c2ccccc2)c1 (stereo not given)	none
COc1ccccc1N(CC(=O)Nc1ccc2c(c1)OCCO2)S(=O)(=O)c1ccc(C)cc1	none
Cc1cc(-c2nnc(CSc3nnc(NC(=O)c4ccc(C(C)(C)C)cc4)s3)o2)ccc1[N+](=O)[O-]	FAS TE block 75.1 | FAS-TE conf inactive
CCc1ccc(N=C2NC(=O)/C(=C/c3cc(OC)c(OC)c(OC)c3)S2)cc1	none
CC1(C(=O)NS(=O)(=O)c2ccccc2C(F)(F)F)CCN1C(=O)CCc1ccccc1 (stereo not given)	none (no result: NR3A LBD binder, pCIP destab, MIN6 prolif)
CCOC(=O)C1=C(COC(=O)/C=C/c2ccc(F)cc2)NC(=O)NC1C (stereo not given)	none (no result: NR3A LBD binder, pCIP destab, MIN6 prolif)
O=C(Nn1c(-c2ccc(Br)cc2)nc2ccccc2c1=O)c1ccc([N+](=O)[O-])cc1	FAS TE block 65 | FAS-TE conf 45
CCOc1ccc(NC(=O)COC(=O)c2cc([N+](=O)[O-])ccc2N2CCOCC2)cc1	FAS TE block 60.9 (no result: pCIP destab) | FAS-TE conf inactive
COc1ccc(-c2nnc(SC(C)C(=O)Nc3c(C)n(C)n(-c4ccccc4)c3=O)o2)cc1 (stereo not given)	none
COc1ccc([C@H]2/C=C\CN(S(=O)(=O)c3cccc4cccnc34)[C@@H](C)C(=O)N2Cc2ccc(F)cc2)cc1	FAS TE block 78 (no result: pCIP destab) | FAS-TE conf inactive
O=C(CSc1nc2ccccc2c(=O)[nH]1)Nc1ccccc1N1CCOCC1	none
Cc1cc(C)c(C#N)c(SCC(O)COc2ccc(Br)cc2)n1 (stereo not given)	FAS TE block 63 | FAS-TE conf inactive
CCCCOc1ccc(S(=O)(=O)NNC(=O)c2cc3ccccc3o2)cc1	none
COC(=O)c1sc2ccccc2c1NC(=O)c1ccc(S(=O)(=O)N2CCCC(C)C2)cc1 (stereo not given)	FAS TE block 52 | FAS-TE conf inactive
CCCNC(=O)c1ccccc1C(=O)NC1(C(=O)NCCC)CCCC1	none
CCCCN(C(C)=O)c1c(CC)nc2ccc(C(=O)NCCOc3ccc(OC)cc3)cn12	none (no result: NR3A LBD binder, pCIP destab, MIN6 prolif)
C=C[C@@H]1c2ccccc2N(S(=O)(=O)c2ccc(C)cc2)[C@H](c2ccc(OC(C)=O)cc2)C1(C#N)C#N	FAS TE block 62 (no result: pCIP destab) | FAS-TE conf inactive
CCOC(=O)C1CCCN(C(=O)c2ccc(SC(F)(F)F)cc2)CC1 (stereo not given)	none (no result: NR3A LBD binder, pCIP destab, MIN6 prolif)
CC(=O)N1N=C(c2ccc(Br)cc2)CC1c1cccc([N+](=O)[O-])c1 (stereo not given)	FAS TE block 62.4 (no result: NR3A LBD binder, pCIP destab, MIN6 prolif) | FAS-TE conf 48.8
O=[N+]([O-])c1ccc(CSc2ccc(S(=O)(=O)N3CCOCC3)cn2)cc1	FAS TE block 53 (no result: pCIP destab) | FAS-TE conf 55
COc1ccc(NC(=S)Nc2cccc3cnccc23)cc1	none
CC(C)(C)c1ccc(OCCC(=O)OCC(=O)N2c3ccccc3NC(=O)C2(C)C)cc1	FAS TE block 56 (no result: pCIP destab) | FAS-TE conf 66
COc1cc([N+](=O)[O-])cc(/C=N/NC(=O)c2cc(C)nc3ccccc23)c1O	FAS TE block 54 | FAS-TE conf 67
Cc1nc2ccc([N+](=O)[O-])cc2c(=O)n1Cc1ccc(F)cc1	FAS TE block 71 | FAS-TE conf 75
Nc1nonc1-n1nnc(C(=O)N/N=C/c2cccc(Cl)c2)c1CSc1ccccc1	none
CC1=C(C(=O)Nc2cc(C(=O)NCc3ccccc3)ccc2C)SCCO1	none (no result: NR3A LBD binder, pCIP destab, MIN6 prolif)
O=C(CSc1ncn[nH]1)N1c2ccccc2Sc2ccccc21	none
O=C(Nc1ccc(F)cc1F)N1CCCN(c2ccc([N+](=O)[O-])cn2)CC1	none
COc1ccc(NC(=O)CN2CCCC2c2cccs2)cc1S(=O)(=O)N1CCCCC1 (stereo not given)	none (no result: pCIP destab)
N#CC1(NC(=O)COC(=O)c2cc([N+](=O)[O-])ccc2N2CCOCC2)CCCCC1	FAS TE block 68 (no result: pCIP destab) | FAS-TE conf 80
Cc1c(OCC(=O)NC(Cc2ccc(Cl)cc2)C(=O)O)ccc2c(-c3ccccc3)cc(=O)oc12 (stereo not given)	FAS TE block 55 | FAS-TE conf 62
COC(=O)C1CCN(C(=O)COC(=O)c2cc([N+](=O)[O-])ccc2N2CCOCC2)CC1	FAS TE block 69 (no result: pCIP destab) | FAS-TE conf 71
O=C(c1cccc(S(=O)(=O)N2CCCC2)c1)c1cccc(S(=O)(=O)N2CCCC2)c1	FAS TE block 54 | FAS-TE conf 48
O=C(O)c1cc(-c2ccc(/C=N/NC(=S)Nc3ccccc3)o2)ccc1Cl	FAS TE block 50 | FAS-TE conf 55
Cc1ccc(S(=O)(=O)Nc2ccccc2C(=O)OC(C)C(=O)Nc2ccc3ccccc3c2)cc1[N+](=O)[O-] (stereo not given)	none
CCOC(=O)CCSc1nc2c(c(C(F)(F)F)c1C#N)CCC2	FAS TE block 71.3 | FAS-TE conf 65.2
CC(C)C[C@@H](CNCC(=O)[C@H](CC(C)C)NC(=O)c1[nH]cnc1C(=O)N[C@@H](C)CN)NC(=O)c1nc[nH]c1C(=O)N[C@@H](CC(=O)O)C(=O)O	none (no result: pCIP destab, MIN6 prolif)
COc1cc([N+](=O)[O-])cc(/C=N/NC(=O)c2cncc(Br)c2)c1O	FAS TE block 59 | FAS-TE conf 71
O=c1nc(-c2ccccc2)nc(-c2ccccc2)[nH]1	none
COc1ccc(CNC(=O)/C=C/c2cc([N+](=O)[O-])ccc2OC(F)F)cc1	FAS TE block 82 | FAS-TE conf 65
O=C(NC1CCN(Cc2ccccc2)CC1)c1cccc(S(=O)(=O)Nc2cc(C(F)(F)F)ccc2Cl)c1	none
O=C(NC(=S)NCc1ccc(Cl)cc1Cl)c1ccco1	none (no result: pCIP destab)
COc1ccc([C@@H]2[C@@H]3C(=O)N(C(C)(C)C)C(=O)[C@@H]3[C@]3(Cc4ccccc4)C(=O)N(c4cccc(F)c4)C(=O)N23)cc1	FAS TE block 52 (no result: pCIP destab) | FAS-TE conf inactive
N#CCC(=O)N/N=C/c1cc([N+](=O)[O-])ccc1N1CCOCC1	none
CCCCNC(=O)C(NC(=O)Cc1cc(C(F)(F)F)cc(C(F)(F)F)c1)C(=O)c1ccccc1 (stereo not given)	none (no result: NR3A LBD binder, pCIP destab, FAS TE block, MIN6 prolif)

Bioassay records as filed in PubChem BioAssay.
